Most compounds without a hit are left out; they make up all but 2.8% or so of the library.
MsrA inh – inhibitors of bovine MsrA; actives 0.75% (n = 360,000); inhibition, % at 15.5 µM; AID 651718; purified bovine MsrA, absorbance read-out; in the data active = inhibition above about 4.5%
sPLA2-III inh – Inhibits HGIII-sPLA2 liposome hydrolysis, primary screen; Q9NZ20; QFRET BODIPY PC-A2 liposome hydrolysis, fluorescence; inhibition, % at 12.2 µM; actives 0.56% (n = 370,000); AID 743126;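 active = inhibition above mean plus 3 SD of compounds lying within the high and low control bounds, cut at about 19% in these data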
Target sequence (Q9NZ20 whole entry, looked up): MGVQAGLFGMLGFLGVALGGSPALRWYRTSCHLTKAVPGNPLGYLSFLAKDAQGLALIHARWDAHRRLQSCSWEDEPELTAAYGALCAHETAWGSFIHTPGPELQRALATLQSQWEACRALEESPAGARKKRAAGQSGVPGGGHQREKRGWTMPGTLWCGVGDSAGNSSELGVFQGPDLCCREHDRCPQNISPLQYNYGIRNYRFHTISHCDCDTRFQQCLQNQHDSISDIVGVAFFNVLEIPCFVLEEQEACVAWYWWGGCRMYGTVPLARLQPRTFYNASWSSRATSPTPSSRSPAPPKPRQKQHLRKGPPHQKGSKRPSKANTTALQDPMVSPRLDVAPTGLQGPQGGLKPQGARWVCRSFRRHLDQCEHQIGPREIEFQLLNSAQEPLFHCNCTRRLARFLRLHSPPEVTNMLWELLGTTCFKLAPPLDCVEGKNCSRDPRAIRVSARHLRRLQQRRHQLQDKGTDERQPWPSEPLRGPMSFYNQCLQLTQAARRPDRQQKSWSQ
rCAG binder-1 – r(CAG) repeat RNA binding | TO-PRO-1 dye displacement fluorescence | inhibition, % at 3 µM | actives 1.3% (n = 370,000);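 active = inhibition above the plate cutoff, the mean of all test compounds on that plate plus 3 SD, cut at about 35% in these data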;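 note: higher means more dye released from RNA so lower well fluorescence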
MsrA act – activates bovine MsrA enzyme | purified bovine MsrA, absorbance read-out | activation, % at 10.6 µM | actives 0.3% (n = 360,000) | AID 602163; in the data active = activation above about 7.5%
rCAG bind conf – r(CAG) RNA repeat binding, confirmation; TO-PRO-1 dye displacement fluorescence; actives 70% (n = 4,300); shares compounds with rCAG binder-1; inhibition, % at 3 µM;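 active = inhibition above a per-plate cutoff, the mean inhibition of sample wells plus 3 SD, cut at about 35% in these data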;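 note: loss of TO-PRO-1 fluorescence as compound displaces dye from 1x1 AA loop RNA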
DNA CAG counter – DNA CAG dye complex inhibition counter-screen | d(CAG) DNA oligo TO-PRO-1 dye displacement, fluorescence | actives 94% (n = 4,300) | AID 652068 | inhibition, % at 3 µM | shares compounds with rCAG binder-1;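 active = inhibition above its plate's cutoff, the mean test-well inhibition plus 3 SD, cut at about 4.8% in these data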;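 note: hits displace the dye from DNA and so lower well fluorescence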
DNA CAG DR – DNA CAG dye complex inhibition, dose response counter-screen | shares compounds with rCAG binder-1 | DNA CAG/GTC duplex TO-PRO-1 dye displacement fluorescence | IC50, µM | actives 20% (n = 250) | AID 686960; in the data active = IC50 below about 10 µM
dCAG TOPRO ctr – inhibits DNA CAG/GTC TO-PRO-1 complex, rCAG binder counter-screen; IC50, µM; d(CAG) DNA duplex TO-PRO-1 dye displacement, fluorescence; actives 80% (n = 30); AID 720649; shares compounds with rCAG binder-1
rCAG binder-2 – r(CAG) repeat RNA binding, TO-PRO-1 displacement; actives 100% (n = 30); AID 720651; shares compounds with rCAG binder-1; IC50, µM; r(CAG) RNA TO-PRO-1 dye displacement, fluorescence
Numbers stand for hits; - = inactive; . = no result given. Unless noted, the rule behind the calls is not given here.

SMILES	MsrA inh	sPLA2-III inh	rCAG binder-1	MsrA act	rCAG bind conf	DNA CAG counter	others
COc1cccc(-c2coc3cc4oc(=O)c(CCC(=O)O)c(C)c4cc23)c1	-	-	46.8	-	47.2	14.2
COc1ccc(CN(C)S(=O)(=O)c2nnc(NC(=O)c3cccc(C)c3)s2)cc1OC	-	-	67	-	53	17
COc1cccc(-c2coc3c(C)c4oc(=O)c(CCC(=O)O)c(C)c4cc23)c1	-	-	58.0	-	74.1	33.8	DNA CAG DR=-
CCOC(=O)c1nn(-c2ccc(F)cc2)c(=O)c2c(N)scc12	-	-	-	-	.	.
COC(=O)c1sc(SC)c(S(=O)(=O)C(C)C)c1N/N=C(\C#N)C(=O)c1ccccc1	-	-	52	-	71	22	DNA CAG DR=4.3
CC(=O)Nc1ccc(-c2csc(N/N=C(/C)c3ccccc3)n2)cc1	-	-	-	-	.	.
O=c1[nH]n2c(=O)c3c([nH]c2c1N=Nc1cccc(Cl)c1)CCC3	-	-	85	-	73	31	DNA CAG DR=8.4
Cc1ccc(S(=O)(=O)N2CCCN(S(=O)(=O)c3ccc(C)cc3)CC2)cc1	-	-	-	-	.	.
Nn1cnc2scc(-c3cccs3)c2c1=O	-	-	-	-	.	.
COc1ccc(Nc2nc3ccccc3nc2NS(=O)(=O)c2cccs2)cc1	-	-	42.4	-	74.0	35.9
Cc1sc2nc(SCC(=O)c3ccc(O)c(O)c3)n(C)c(=O)c2c1C	.	-	49	.	50	25
CC(C)(C)c1ccc(S(=O)(=O)NC(=O)C2(C)CCN2C(=O)CC2CCCC2)cc1 (stereo not drawn)	-	-	37	-	-	-
Cc1nn(-c2ccccc2)c(N2CCCC2)c1/C=N/NC(=O)c1cc(-c2ccccn2)nc2ccccc12	-	-	-	-	.	.
Cc1ccc(S(=O)(=O)Nc2nc(C)c(C(=O)NN)s2)cc1	-	-	58	-	-	-
COc1ccccc1-c1nnc(Nc2nc3c(OC)cccc3s2)o1	-	-	52.7	-	57.5	19.5
Cc1noc(C(=O)NCc2ccc(F)cc2)c1Cl	-	-	-	-	.	.
Nc1nc(-c2ccccc2Cl)cs1	-	-	-	-	.	.
COC(=O)[C@@]12C[C@@H](CC(=O)NCCCN3CCCC3=O)C(=O)N(Cc3ccco3)C1=CCC(C)(C)C2	-	-	-	.	.	.
COCCCC1CCN(Cc2nc(Cc3ccccc3Cl)no2)CC1	-	-	-	-	.	.
Cc1ccc(C(=O)N2CCCC(CCC(=O)N3CCN(c4ccccn4)CC3)C2)s1 (stereo not drawn)	-	-	-	-	.	.
CC(=O)OCCCNc1cc(SCc2ccco2)c2nonc2c1[N+](=O)[O-]	-	-	60	-	-	9.8
COC(=O)C1=C(C)N(C)C(=NCC2CC2)NC1c1cccc(C(F)(F)F)c1 (stereo not drawn)	-	-	-	.	.	.
CCOC(=O)c1sc2nc3c(SCCC(=O)O)cc(C(=O)c4cc(OC)ccc4O)cn3c(=O)c2c1C	-	-	35	-	68	39
CN(Cc1ccccc1)S(=O)(=O)c1nnc(NC(=O)c2ccc(F)cc2)s1	-	-	-	-	.	.
c1cc(CNCCN2CCNCC2)ccn1	-	-	-	-	.	.
SMILES	MsrA inh	sPLA2-III inh	rCAG binder-1	MsrA act	rCAG bind conf	DNA CAG counter	others
Cc1ccccc1-c1ccc(C=Nc2c(C)n(C)n(-c3ccccc3)c2=O)o1	-	-	-	-	.	.
C#CCOCCOCCOCCNc1nc(N2CCN(C(=O)[C@H]([C@@H](C)CC)n3cc(CCC(=O)O)nn3)CC2)nc(N2CCN(C(=O)[C@H](C)n3cc(CCCN=C(N)N)nn3)CC2)n1	-	-	-	-	.	.
Cc1ccc(N=C2S/C(=C\c3cn(CC(=O)O)c4ccccc34)C(=O)N2C)cc1	-	-	77	-	76	36
COC(=O)CSc1nnc(-c2ccc(NS(=O)(=O)c3ccc(Cl)s3)cc2)o1	.	-	38.5	.	-	5.8
O=C(Nc1ccc(S(=O)(=O)Nc2nccs2)cc1)c1nn(-c2ccccc2)ccc1=O	-	-	42.9	-	55.4	25.8
COc1ccc(NS(=O)(=O)c2ccc(NC(=S)NC(=O)/C=C/c3ccccc3)cc2)nn1	-	-	40	-	51	17
